Sampled rows, rich in hits. Any-hit rate of the full collection: about 1.6%.
HTT cytoprotect = cytoprotection in Huntington HTT-Q103 PC12 cell model. PC12 HTT-Q103 induced, cytoprotection, ATP luminescence, 40 h. Potency, µM (top dose mostly 56.4 µM), actives largely listed as activators. 230,000 compounds, 0.14% hits; also: nearly all actives have a fitted effect of over 45% in size
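PC12 cells stably carrying ecdysone-inducible Htt exon 1 (Q103)–GFP were induced with 100 nM tebufenozide (final) alongside library compounds in a dose series. Cytoprotection was scored as retained ATP by ATPlite luminescence.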
IMPase inh = cell-permeable inhibitors of inositol monophosphatase (IMPase); 120,000 tested, under 10 active; P97697; CHO-M1 cells, IP1 accumulation, HTRF TR-FRET ratio; inhibition (IP1 accumulation), % at 46.1 µM; active = well fitted curve in the direction sought with a large enough effect in the signal ratio, not every such curve was filed as active; inconclusive = small, poorly fitted or top-dose-only effect, or a change in a side signal; inactive = no such curve, though single readings can be large or run the other way; the % refers to the signal ratio;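 also: cells stimulated with carbachol in lithium chloride buffer; higher means more IMPase inhibition seen as more IP1 and lower FRET ratio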
Target sequence (P97697 whole entry, looked up): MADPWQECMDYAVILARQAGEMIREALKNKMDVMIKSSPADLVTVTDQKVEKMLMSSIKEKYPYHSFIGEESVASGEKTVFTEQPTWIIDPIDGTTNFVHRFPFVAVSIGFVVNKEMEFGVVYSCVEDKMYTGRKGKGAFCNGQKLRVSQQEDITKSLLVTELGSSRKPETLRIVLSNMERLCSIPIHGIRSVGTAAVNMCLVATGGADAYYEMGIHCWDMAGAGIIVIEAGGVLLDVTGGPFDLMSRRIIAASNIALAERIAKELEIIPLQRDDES
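In this qHTS, compounds (final up to 46 uM) act on CHO-M1 cells that are then activated through the M1 receptor with carbachol, in pH 7.4 buffer containing 50 mM LiCl, for 30 min. IP1 accumulation is quantified by the IP-One immunoassay.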
HTT aggregate = reduces HttQ103-GFP aggregates in PC12 cells | PC12 HttQ103-GFP aggregates, Acumen cytometry, 40 h | Potency, µM (titrated, usually from 46.1 µM), most hits filed as inhibitors | 220,000 compounds, 1.1% hits | AID 1688; also: nearly all actives have a fitted effect of over 60% in size
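PC12/HTTQ103-GFP, ecdysone-inducible; teb 100 nM; cpd qHTS titration; GFP aggregates read on laser cytometer, Ex 488/Em 500-530 nm.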
NPSR antagonist = blocks cAMP signaling of the human neuropeptide S receptor | Potency, µM (titrated, usually from 38.3 µM), hits mostly inhibitors | 220,000 compounds, 1% hits | CHO-NPSR cells, cAMP TR-FRET, antagonist mode | Q6W5P4; also: nearly all actives have a fitted effect of over 50% in size
Target sequence (Q6W5P4 whole entry, looked up): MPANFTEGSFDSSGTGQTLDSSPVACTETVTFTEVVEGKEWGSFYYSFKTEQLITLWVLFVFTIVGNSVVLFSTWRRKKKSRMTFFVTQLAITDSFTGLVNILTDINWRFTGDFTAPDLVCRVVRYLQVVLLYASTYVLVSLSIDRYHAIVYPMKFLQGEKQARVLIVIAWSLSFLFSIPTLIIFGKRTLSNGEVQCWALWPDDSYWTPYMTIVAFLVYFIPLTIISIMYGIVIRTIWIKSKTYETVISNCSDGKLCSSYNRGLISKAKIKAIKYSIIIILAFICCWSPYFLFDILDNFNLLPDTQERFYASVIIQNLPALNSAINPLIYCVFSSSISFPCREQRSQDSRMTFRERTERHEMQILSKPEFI
Lamin A splicing = modulators of lamin A splicing; HeLa LMNA splicing GFP/RFP minigene ratio, 48 h; Potency, µM (series often up to 46.1 µM), hits mostly inhibitors; 200,000 compounds, 0.01% hits; AID 1487; active = well fitted inhibition curve with a large enough effect in the signal ratio, with a control signal flat, not every such curve was filed as active; inconclusive = small, poorly fitted or top-dose-only effect, or effect the other way, or a change in a side signal; the % refers to the signal ratio
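S3 HeLa stable clones carrying a lamin A-EGFP splicing minigene plus DsRed2 were seeded at 600 cells/well in Opti-MEM with 2% FBS, pin-dosed and incubated 48 h at 37°C. Acumen cytometry (488 nm) gave the GFP/RFP total-intensity ratio.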
IMPase Li cell = membrane-permeable IMPase blocker, potentiated with lithium. 210,000 compounds, 0.35% hits. Potency, µM (top dose mostly 59.4 µM), most hits filed as inhibitors. CHO-M1 cells, IP1 TR-FRET (IP-One), carbachol + lithium;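 also: IP1 builds up when IMPase is blocked and the TR-FRET signal falls; nearly all actives have a fitted effect of over 50% in size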
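Concentration–response in CHO-M1 cells, lithium-potentiated; 30 min at 37C. IP1 detected by competitive TR-FRET after 10 min lysis at RT. Hill-fitted AC50.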
Each line names hits and unclear results; the compound was inactive in the other large screens. Unless noted, calls follow the shape of the dose curve; as a rule, active = well fitted curve in the direction sought with a large enough effect; inconclusive = small, poorly fitted or top-dose-only effect, or another doubt; inactive = no such curve, though single readings can be large; an effect the other way counts as inactive or inconclusive.

CCC=O	none (no result: IMPase inh, HTT aggregate, NPSR antagonist, Lamin A splicing)
Cc1nc([N+](=O)[O-])c(SCC(N)=O)n1Cc1ccccc1	none (no result: IMPase inh)
COC(=O)[C@H]1[C@H]2C[C@@H]3c4[nH]c5ccccc5c4CCN3C[C@H]2C[C@@H](OC(=O)c2cc(OC)c(OC)c(OC)c2)[C@@H]1OC	none (no result: IMPase inh, NPSR antagonist, Lamin A splicing, IMPase Li cell)
Cn1c(=N)n(CC(=O)O)c2ccccc21	HTT aggregate 5.62µM
Cc1cccc(N2C(=O)/C(=C/c3cccnc3)SC2=S)c1	none (no result: IMPase inh, Lamin A splicing, IMPase Li cell)
Cc1ccccc1C(=O)N/N=C/c1ccc([N+](=O)[O-])s1	HTT aggregate 25µM, Lamin A splicing inconclusive
Cc1ccc(O)c(C(=O)c2cnn(C(=O)Cc3csc(C)n3)c2)c1	HTT aggregate 22.4µM
Fc1ccc(Nc2ncnc3ccc(-c4ccoc4)cc23)cc1	Lamin A splicing inconclusive (no result: IMPase inh, HTT aggregate, NPSR antagonist)
COC(=O)CC[C@@H](C)C1CC[C@H]2[C@H]3CC[C@H]4C[C@@H]5CCC4(C)[C@@]3(O5)[C@@H](Br)[C@@H](Br)[C@@]12C (stereo not given in full)	none (no result: HTT cytoprotect, IMPase inh, HTT aggregate, NPSR antagonist, Lamin A splicing)
COc1cc(/C=N/NC(=O)c2cc(-c3cccn3C)n[nH]2)cc(OC)c1OC	HTT cytoprotect inconclusive, HTT aggregate inconclusive
COc1cc(NC(=O)c2cc3c(=O)n(C)c4ccccc4c3n2C)cc(OC)c1OC	IMPase inh inconclusive, IMPase Li cell 3.5µM
COCC(=O)N1CCC[C@@]2(CCN(c3ccccc3)C2)C1	none (no result: IMPase inh, HTT aggregate, NPSR antagonist, Lamin A splicing)
Cc1ccc([N+](=O)[O-])cc1N=Nc1c(-c2ccc([N+](=O)[O-])cc2)[nH]n(C(N)=S)c1=O	NPSR antagonist 10µM (no result: HTT cytoprotect, IMPase inh, Lamin A splicing)
COc1ccc2cc1Oc1cc3c(cc1OC)CC[N+](C)(C)C3Cc1ccc(cc1)Oc1c(OC)c(OC)cc3c1C(C2)[N+](C)(C)CC3 (stereo not given)	none (no result: IMPase inh, NPSR antagonist, Lamin A splicing, IMPase Li cell)
O=C(CCS(=O)(=O)c1ccccc1)Nc1ccc(-c2nc3ccccc3s2)c(O)c1	IMPase Li cell 11µM (no result: IMPase inh)
COCCCNc1nc2c(c(=O)n(Cc3ccccc3)c(=O)n2C)n1C	none (no result: HTT cytoprotect, HTT aggregate, NPSR antagonist, Lamin A splicing, IMPase Li cell)
CN(Cc1cccs1)c1ncnc2sccc12	HTT aggregate 3.2µM, Lamin A splicing inconclusive
COC(=O)C1=COC(C)C2CN3CCc4c([nH]c5ccccc45)C3CC12 (stereo not given)	HTT aggregate 11.2µM (no result: IMPase Li cell)
C[C@@]12C[C@H](O)[C@@H]3[C@H](CCC4=CC(=O)CC[C@]43C)[C@H]1CC[C@@H]2c1csc(N)n1	none (no result: IMPase inh, HTT aggregate, NPSR antagonist, Lamin A splicing, IMPase Li cell)
COc1nc(N)nc2c1ncn2[C@@H]1C[C@H](O)[C@@H](CO)O1	none (no result: IMPase inh, HTT aggregate, NPSR antagonist, Lamin A splicing)
c1ccc(CN2CC[C@@H](CNc3ncnc4ccccc34)C2)cc1	none (no result: IMPase inh, HTT aggregate, NPSR antagonist, Lamin A splicing)
NC1=N[C@H](c2ccc(Cl)cc2)N(c2ccc(S(=O)(=O)Nc3ncccn3)cc2)C(N)=N1	none (no result: IMPase inh, HTT aggregate, NPSR antagonist, Lamin A splicing)
COc1ccc(C2=NN(C(=O)c3cccs3)C(c3ccccc3O)C2)cc1 (stereo not given)	HTT cytoprotect inconclusive, NPSR antagonist 10µM (no result: IMPase inh, Lamin A splicing)
NC(Cc1c[nH]c2ccccc12)C(=O)O (stereo not given)	none (no result: HTT cytoprotect, IMPase inh, HTT aggregate, NPSR antagonist, Lamin A splicing)
Cc1nn(CCC(=O)O)c2nc(-c3cccnc3)cc(C(F)(F)F)c12	Lamin A splicing inconclusive
Cc1cc(C)n2nc(SCc3nnc(SCc4ccccc4C)s3)nc2n1	HTT aggregate 13µM, Lamin A splicing inconclusive
Cn1cccc1C(=O)Nc1nc(-c2ccccn2)cs1	HTT aggregate 12.6µM, NPSR antagonist inconclusive, Lamin A splicing inconclusive
CC(C)(C)[C@@]1(O)CCN2C[C@@H]3c4ccccc4CCc4cccc(c43)[C@@H]2C1	none (no result: HTT aggregate, NPSR antagonist, Lamin A splicing, IMPase Li cell)
O=C(OCC(=O)N1CCN(C(=O)c2ccco2)CC1)c1cc(-c2ccc(Cl)c(Cl)c2Cl)nc2ccccc12	NPSR antagonist 10µM
CN1/C(=C\C(=O)COc2ccc3c(c2)OCO3)C(C)(C)c2ccccc21	HTT aggregate 22.4µM, Lamin A splicing inconclusive
O=C(CN1CCCc2ccccc21)N/N=C/c1c(O)ccc2ccccc12	HTT aggregate 10µM, Lamin A splicing inconclusive
COc1cccc(/C=N/NC(=O)c2cc3c(OC)cccc3[nH]2)c1OC	none
C/C=C1\CC2C=CC1C2 (stereo not given)	none (no result: IMPase inh, HTT aggregate, NPSR antagonist, Lamin A splicing)
COc1cccc2[nH]c3c(N4CCc5ccccc5C4)ncnc3c12	none (no result: IMPase inh, Lamin A splicing, IMPase Li cell)
Oc1ccc(NCc2ccccc2OCc2ccc(Cl)cc2)cc1	none (no result: HTT cytoprotect, HTT aggregate, NPSR antagonist, Lamin A splicing, IMPase Li cell)
CC(=O)C1=C(C)NC(SCC(=O)c2ccccc2)=C(C#N)C1CC(C)C (stereo not given)	IMPase inh inconclusive, HTT aggregate 1.6µM, IMPase Li cell 10µM
COc1cccc(/C=N\NC(=O)C2C(=O)NCC2c2ccccc2)c1O (stereo not given)	HTT aggregate 11µM
CSCC[C@H](NC(=O)[C@H](Cc1ccccc1)NC[C@@H](NC[C@@H](N)CS)C(C)C)C(=O)O	none (no result: IMPase inh, HTT aggregate, NPSR antagonist, Lamin A splicing)
O=C(Nc1nc(-c2ccccn2)cs1)c1ncc(Cl)c(Cl)c1Cl	HTT aggregate inconclusive, Lamin A splicing inconclusive
